TDP43 rescue: qHTS of TDP-43 Inhibitors | TDP-43 expressing yeast growth rescue, BacTiter-Glo, 24 h | Potency, µM (doses to about 46.1 µM), for inactives: at the highest dose growth rescue (activation), hits mostly activators | hit rate 1.8% among 410,000; further: potency means the concentration at half of the fitted maximal effect; % of control where 0% means no effect; nearly all actives have a fitted effect of over 50% in size
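Luminescence from BacTiter-Glo reports growth of TDP-43-expressing yeast after 24 hr at 30 deg C with compound. Cells were raffinose-pregrown to mid-log, then seeded in galactose medium at OD600=0.02.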
LDHA inh: qHTS assay for inhibitors of human lactate dehydrogenase. activity change, % (values are at about 110 or 230 µM). AID 1347041, 2019. hit rate 0.15% among 480,000. purified LDHA, NADH/diaphorase-resazurin fluorescence; hits give low values. L-lactate dehydrogenase A chain (Homo sapiens), P00338; in the data active means activity change below about -30%; inconclusive means mostly about -25% to -30%;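 further: plate controls were DMSO wells for no effect and wells without enzyme for full effect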
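Human LDH5 (2 nM) was incubated with 0.06 mM NADH and 0.2 mM pyruvate for 5 min at room temperature in Tris pH 7.4. Remaining NADH was coupled through diaphorase/resazurin, and resorufin fluorescence was read at 0 and 20 min.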
aSyn yeast inh: qHTS of alpha-syn Inhibitors; Potency, µM (series often up to 46.1 µM), for inactives: at the top dose growth rescue (activation), usual class: activators; Yeast expressing alpha-synuclein, growth rescue, BacTiter-Glo, 24 h; hit rate 0.14% among 370,000; further: potency means the concentration at half of the fitted maximal effect; % of control where 0% means no effect; nearly all actives have a fitted effect of over 65% in size
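Readout is rescue of growth in alpha-synuclein-expressing yeast, so inhibitors of toxicity appear as activators. Growth after 24 hr at 30 deg C in galactose medium is quantified by luminescence.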
PTHR1 agonist: qHTS for PTHR1 Agonists: Primary Screen; HEK293 GP2 PTHR1 cells, GloSensor cAMP luminescence, 1 h; Potency, µM (top dose mostly 115 µM), for inactives: top-dose activation, usual class: activators; hit rate 0.075% among 410,000; AID 743266, 2014; further: potency means the concentration at half of the fitted maximal effect; nearly all actives have a fitted effect of over 55% in size
Target sequence (Q03431 whole entry, looked up): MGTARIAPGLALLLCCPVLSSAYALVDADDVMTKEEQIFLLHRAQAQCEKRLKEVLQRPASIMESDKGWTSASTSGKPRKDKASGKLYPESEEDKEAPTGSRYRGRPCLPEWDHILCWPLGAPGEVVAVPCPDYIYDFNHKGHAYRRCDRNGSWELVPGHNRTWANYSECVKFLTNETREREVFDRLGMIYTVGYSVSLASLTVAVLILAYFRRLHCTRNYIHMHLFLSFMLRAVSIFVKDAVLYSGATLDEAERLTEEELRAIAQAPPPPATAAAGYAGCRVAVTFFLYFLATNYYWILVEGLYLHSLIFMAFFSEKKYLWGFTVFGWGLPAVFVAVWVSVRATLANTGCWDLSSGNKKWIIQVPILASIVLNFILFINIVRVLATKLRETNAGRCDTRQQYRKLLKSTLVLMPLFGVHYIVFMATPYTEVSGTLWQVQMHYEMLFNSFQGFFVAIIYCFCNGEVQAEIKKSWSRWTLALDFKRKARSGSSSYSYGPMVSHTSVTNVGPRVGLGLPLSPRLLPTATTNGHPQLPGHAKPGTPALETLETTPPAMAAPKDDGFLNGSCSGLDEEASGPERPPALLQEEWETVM
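HEK-293-derived GP2 cells expressing PTHR1 and a GloSensor cAMP reporter, 3,000/well, plated overnight, given luciferin plus IBMX (each 0.5 mM as added) for 1 h at 37 °C, then compound for 1 h at 37 °C. Luminescence was read after 15 min at room temperature.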
FUS suppressor: qHTS for Suppressors of FUS Proteinopathy: Primary screen using FUS-linked yeast assay | S. cerevisiae FUS-expressing, growth rescue, OD600, 24 h | Potency, µM (top dose mostly 76.6 µM), usual class: activators | hit rate 0.24% among 390,000 | AID 1347120, 2019;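 further: potency means the concentration at half of the fitted maximal effect; plate controls were DMSO vehicle for no effect and reference control for full effect; nearly all actives have a fitted effect of over 55% in size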
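Restored growth of FUS-toxic S. cerevisiae, read as 600 nm absorbance after 24 h at 30C in galactose medium (starting OD 0.005). Controls CP55940 and DMSO.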
Abeta rescue: qHTS for compounds that reverse cellular toxicity of Amyloid beta (A-beta) peptide in yeast: Primary Screen. yeast expressing A-beta42, growth rescue, OD600, 48 h; response scale: 0% DMSO, 100% iron-clioquinol control. Potency, µM (doses to about 46.1 µM), actives largely listed as activators. hit rate 0.063% among 410,000; further: potency means the concentration at half of the fitted maximal effect; nearly all actives have a fitted effect of over 55% in size
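Growth rescue measured by 600 nm absorbance after 48 h yeast culture at 30 C with compound. Values normalized between DMSO and an equimolar ferric chloride plus clioquinol control.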
An asterisk follows results filed as active; i = inactive; ? = inconclusive; nt = no result given; [ ] = remark or other dose. Hits are enriched below; roughly 1.9% of the tested compounds scored in any of these assays. Unless noted, the call rests on the fitted dose curve; in most records, active means well fitted curve in the direction sought with a large enough effect; inconclusive means small, poorly fitted or top-dose-only effect, or another doubt; inactive means no such curve, though single readings can be large; an effect the other way counts as inactive or inconclusive.

SMILES | TDP43 rescue | LDHA inh | aSyn yeast inh | PTHR1 agonist | FUS suppressor | Abeta rescue
COC(=O)c1ccc(OCC(=O)c2ccccc2OC)cc1 | 11µM* | -4 | 0% | i | i | i
Cc1cccc(C)c1NC(=O)c1ccc(-c2ccc(Cl)cc2Cl)o1 | 21% | -2 | 0% | -38%[57.5 µM] | i | i
COC(=O)[C@]1(C)N[C@H](CN(C)S(=O)(=O)c2ccc(-c3ccccc3)cc2)[C@@H]2C(=O)N(C)C(=O)[C@@H]21 | -2% | -1 | 3.2µM* | i | i | i
Fc1ccc(/C=N/Nc2c(Cl)cc(Cl)cc2Cl)c(F)c1 | nt | 2 | nt | nt | nt | nt
CCCC(=O)N1CCN(c2nc3c(OC)ccc(Cl)c3s2)CC1 | 20µM* | -2 | 21% | -85% | i | i
COc1ccc(NC2c3ncccc3C(=O)N2Cc2ccccc2)c(OC)c1 (stereo not given) | -13% | 7 | -13% | i | ? | i
O=[N+]([O-])c1ccccc1CNc1ccc(F)c(Cl)c1 | 18µM* | 3 | -11% | i | i | i
COC(=O)/N=C(/Cc1ccc(OC)cc1)c1ccc(OC)cc1 | 22µM* | 0 | -3% | -19% | i | i
CC1=NN(c2nc(C)cc(C)n2)C(=O)C1Cc1ccc(Br)cc1 (stereo not given) | nt | 5 | nt | nt | nt | nt
O=C(NCC1CCCO1)c1cccc2c1C(=O)c1ccc(N3CCC(Cc4ccccc4)CC3)cc1S2(=O)=O (stereo not given) | -2% | -15 | 3% | -34% | 10µM* | i
CCCCn1c(N)c(N(CCOC)C(=O)CN(C)CC(=O)Nc2ccc(Cl)c(Cl)c2)c(=O)[nH]c1=O | -13% | -6 | -2%[1.84 µM] | 50µM* | i | i
COc1cc2c(cc1OC)CN(C(=O)Cc1c(F)cccc1Cl)CC2 | 16µM* | -2 | 10% | -7% | i | i
CC(=O)c1cccc(NC(=O)c2ccc([N+](=O)[O-])o2)c1 | ? | 8 | -27% | 0% | i | i
O=C(CCn1c(=O)oc2cc(S(=O)(=O)N3CCCC3)ccc21)Nc1ccc(F)c(F)c1 | nt | -8 | nt | nt | nt | nt
O=C(c1ccccc1)C1CCN(C(=O)c2c(F)cccc2F)CC1 | 11µM* | 1 | 8% | i | i | i
CCOc1cc(-c2nc(C)c(C(C)=O)n2O)ccc1OCC(=O)Nc1ccc(F)cc1 | 14µM* | 3 | -4% | -30% | i | i
Cc1ccc(C)c(CN2C(=O)c3ccccc3S(=O)(=O)c3ccc(C(=O)N(C)C4CCCCC4)cc32)c1 | ? | 4 | nt | -9% | i | i
CCCCCCCc1n[nH]c(=S)n1Cc1ccccc1 | 16µM* | 0 | 2% | -22% | i | ?
O=C(Nc1ccc2c(c1)OCCO2)C(c1cc2ccccc2o1)N1CCC(Cc2ccccc2)CC1 (stereo not given) | 12% | -8 | -14% | -23% | 16µM* | i
CC(=O)Nc1ccc(-c2nc(N3CCCC3)sc2C)cc1 | nt | 1 | nt | nt | nt | nt
Cc1ccc(-c2nc3ccc(Cl)cn3c2Cc2cccc(F)c2)cc1 | 14µM* | -4 | ? | -50% | i | i
Cn1c(C(=O)Nc2ccccc2)cc2sccc21 | 13µM* | -2 | 6% | -41% | i | i
CCCn1c(C)cc(C(=O)COc2ccc(-c3nnco3)cc2)c1C | 28µM* | 0 | 11% | -59% | i | i
CCc1c(C)sc(NC(=O)c2cc(C)oc2C)c1C#N | nt | -3 | nt | nt | nt | nt
Cc1cccc(CSc2ncccc2C(=O)O)c1 | ? | -5 | 0% | -18% | i | i
SMILES | TDP43 rescue | LDHA inh | aSyn yeast inh | PTHR1 agonist | FUS suppressor | Abeta rescue
NC(=O)[C@@H]1CC2(CC(c3cccc(NC(=O)COc4ccc(Cl)cc4)c3)=NO2)CN1C(=O)c1ccccc1 (stereo not given in full) | 5% | 2 | 10% | i | i | i
CCOC(=O)c1c(NC(=O)CCN2CCCCC2)sc2c1CC(C)(C)OC2 | nt | -7 | nt | nt | nt | nt
COc1ccc(NC(=O)c2nn(C)c(=O)c3ccccc23)cc1OC | nt | -3 | nt | nt | nt | nt
COc1ccccc1NC(=O)CSc1ncn(-c2ccccc2)n1 | 10µM* | 2 | 6% | -6% | nt | i
O=C(c1cc(=O)c2ccccc2o1)N1CCN(c2ccccc2F)CC1 | 14µM* | -3 | 6% | -10% | i | i
C=C(C)COc1ccc(-c2nc(N)ncc2-c2ccc(Br)cc2)c(O)c1 | 20µM* | -1 | -43% | i | i | i
CC(=O)c1c(C)[nH]c(C(=O)C(C)OC(=O)c2ccc(Cl)cc2F)c1C (stereo not given) | nt | 11 | nt | nt | nt | nt
CCN1CCCC1CN(Cc1cc2ccc(C)cc2[nH]c1=O)C(=S)Nc1ccccc1OC (stereo not given) | 0% | 4 | 6% | i | nt | i
CC(C)Cc1ccc(C(C)C(=O)Nc2ccc(O)cc2)cc1 (stereo not given) | 11µM* | 1 | -15% | i | i | i
CCN(CC)c1ccc(/C=C(/C#N)c2nc3ccc(C)cc3[nH]2)c(OC(C)C)c1 | ? | 8 | -35% | 13%[57.5 µM] | 8.9µM* | i
COc1cccc(/C=C/c2ccc3cccc(O)c3n2)c1 | ? | 20 | 18µM* | -19% | i | ?
Cn1cnc([N+](=O)[O-])c1NC(C)(C)C | 2% | -5 | -4% | i | i | i
CN=c1nc(-c2ccccc2)n(-c2ccccc2)s1 | 38% | -8 | -71% | i | i | i
Cc1c(C(=O)NCc2cccc([N+](=O)[O-])c2)sc(=O)n1Cc1ccc(F)cc1 | 0% | 3 | 10% | -42% | i | i
O=[N+]([O-])c1cc([N+](=O)[O-])c2cccnc2c1Oc1ccccc1O | 2µM* | 30 | 4% | i | nt | i
Cc1cccc(/C=C(/C(=O)N2CCCCCC2)c2cccs2)c1 | nt | 6 | nt | nt | nt | nt
Cc1nn(-c2nc3c(c(=O)n(CC(N)=O)c(=O)n3C)n2Cc2ccccc2)c(C)c1C | nt | -33* | nt | nt | nt | nt
